GCN5L2 inh-1: blocks human GCN5L2 histone acetyltransferase; 0.21% of 390,000 active; GCN5L2 HAT assay, ThioGlo1 CoA-SH fluorescence; Potency, µM (top dose mostly 58.9 µM), without a hit: top-dose activity change, negative = inhibition, actives largely listed as inhibitors; AID 504327; also: potency is read from the fitted curve at half-maximal effect; % is scaled to controls: 0 for no effect and ±100 for the full control effect
Target sequence (Q92830 whole entry, looked up): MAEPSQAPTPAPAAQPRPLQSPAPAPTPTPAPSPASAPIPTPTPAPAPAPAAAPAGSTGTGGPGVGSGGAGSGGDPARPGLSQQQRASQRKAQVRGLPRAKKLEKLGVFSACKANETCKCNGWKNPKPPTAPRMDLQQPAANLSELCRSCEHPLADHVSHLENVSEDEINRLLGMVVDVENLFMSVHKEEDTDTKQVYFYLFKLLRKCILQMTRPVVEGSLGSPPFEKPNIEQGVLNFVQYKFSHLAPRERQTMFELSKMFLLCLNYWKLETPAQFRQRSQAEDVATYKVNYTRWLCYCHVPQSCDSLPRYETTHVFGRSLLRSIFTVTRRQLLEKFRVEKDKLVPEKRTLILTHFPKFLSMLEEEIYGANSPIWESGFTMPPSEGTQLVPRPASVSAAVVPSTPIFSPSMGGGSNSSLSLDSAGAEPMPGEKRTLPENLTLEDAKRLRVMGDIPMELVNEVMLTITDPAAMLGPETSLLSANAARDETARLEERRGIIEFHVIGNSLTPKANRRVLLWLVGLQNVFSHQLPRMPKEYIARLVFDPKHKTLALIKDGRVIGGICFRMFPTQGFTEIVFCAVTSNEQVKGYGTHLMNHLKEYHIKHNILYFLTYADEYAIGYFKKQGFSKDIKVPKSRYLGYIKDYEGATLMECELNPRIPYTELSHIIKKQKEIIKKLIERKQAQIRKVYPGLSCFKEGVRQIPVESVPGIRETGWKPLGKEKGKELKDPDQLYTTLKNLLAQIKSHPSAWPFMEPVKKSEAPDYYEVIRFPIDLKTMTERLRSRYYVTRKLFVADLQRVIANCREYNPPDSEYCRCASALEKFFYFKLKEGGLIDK
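Free CoA generated was detected with ThioGlo1 (50uM) fluorescence at Ex340nm/Em540nm, read immediately and after 20 min at room temperature. Enzyme, 20 nM in HEPES pH 7.5 buffer, saw compounds 15 min before adding 75uM H3(1-25) peptide and 70uM acetyl-CoA.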
APE1 inh-1: inhibitors of human APE1 endonuclease; P27695; recombinant APE1, TAMRA/BHQ-2 abasic DNA cleavage fluorescence; Potency, µM (series often up to 65.8 µM), without a hit: top-dose activity change, negative = inhibition, hits mostly inhibitors; 0.35% of 350,000 active; AID 2517;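 also: potency is read from the fitted curve at half-maximal effect; plate controls were vehicle for no effect and reference inhibitor for full effect; nearly all actives have a fitted effect of over 55% in size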
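Activity was derived from the fluorescence gain between first and third kinetic reads (60 s intervals, ex 525/em 598 nm) after 50 nM THF-abasic TAMRA/BHQ-2 duplex was added to 0.75 nM APE1 preincubated 15 min with compound.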
RECQ1 inh-1: RECQ1 (human) helicase inhibition; AID 2549; Potency, µM (doses to about 57.3 µM), without a hit: top-dose activity, negative = inhibition, most hits filed as inhibitors; RECQ1 DNA unwinding, red fluorescence kinetic read; 0.54% of 240,000 active; P46063;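 also: potency is read from the fitted curve at half-maximal effect; plate controls were vehicle for no effect and no enzyme for full effect; nearly all actives have a fitted effect of over 30% in size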
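RECQ1T1 50 nM; forked duplex (20 bp + 30-nt ss tails) 200 nM, ATP 2 mM final; pH 8.0, 2 mM MgCl2, 2.5 ug/ml poly(dI-dC); 15 min compound preincubation; discontinuous kinetic read over 2 h at RT.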
TDP1 inh: inhibitors of human tyrosyl-DNA phosphodiesterase TDP1. Q9NUW8. 0.28% of 350,000 active. Potency, µM (titrated, usually from 130 µM), for the others: at the highest dose activity change, negative = inhibition, actives largely listed as inhibitors. recombinant TDP1, AlphaScreen DNA substrate cleavage; also: potency is read from the fitted curve at half-maximal effect; % is scaled to controls: 0 for no effect and ±100 for the full control effect; nearly all actives have a fitted effect of over 40% in size
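E. coli-derived human Tdp1, 1 nM final. Cpd preinc 15 min RT; substrate 15 nM final, 5 min RT; AS bead mix 10 ug/ml final, 10 min RT. Signal loss = tyrosine-FITC cleavage. No-enzyme wells = max signal.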
BLM inh-1: inhibitors of human Bloom syndrome helicase BLM. recombinant BLM DNA unwinding, fluorescence dequenching. 0.2% of 350,000 active. P54132. Potency, µM (top dose mostly 56.1 µM), without a hit: top-dose activity change, negative = inhibition, usual class: inhibitors;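 also: potency is read from the fitted curve at half-maximal effect; plate controls were vehicle for no effect and no enzyme for full effect; nearly all actives have a fitted effect of over 35% in size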
APE1 dye cs: DNA dye displacement counter-screen activity. shares compounds with APE1 inh-1. DNA fluorescent dye displacement counterscreen, fluorescence. Potency, µM (doses to about 28.5 µM), without a hit: top-dose activity change, negative = inhibition, most hits filed as inhibitors. 7% of 480 active. AID 2564;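 also: loss of thiazole orange fluorescence as the dye is displaced from duplex DNA; potency is read from the fitted curve at half-maximal effect; 0% = ThO with dsDNA and no compound and -100% = ThO without dsDNA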
EndoIV counter: blocks E. coli endonuclease IV DNA cleavage; shares compounds with APE1 inh-1; E. coli Endo IV, fluorogenic AP-site DNA cleavage; Potency, µM (doses to about 27.1 µM), without a hit: at the top dose activity change, negative = inhibition, most hits filed as inhibitors; 4% of 560 active; AID 2565;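 also: potency is read from the fitted curve at half-maximal effect; plate controls were uninhibited enzyme wells for no effect and no enzyme buffer wells for full effect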
APE1 inh-2: confirmation of inhibitors of human APE1 endonuclease | 44% of 750 active | AID 2572 | shares compounds with APE1 inh-1 | purified APE1, fluorogenic abasic-site DNA cleavage | Potency, µM (titrated, usually from 57.1 µM), inactives show top-dose activity change, negative = inhibition, hits mostly inhibitors; also: potency is read from the fitted curve at half-maximal effect; % is scaled to controls: 0 for no effect and ±100 for the full control effect; nearly all actives have a fitted effect of over 30% in size
APE1 FP inh: compounds that displace a DNA probe from human APE1; shares compounds with APE1 inh-1; APE1 binding to TAMRA-labelled double-stranded DNA, fluorescence polarization displacement; Potency, µM (doses to about 28.5 µM), inactives show at the top dose activity, negative = inhibition, most hits filed as inhibitors; 7% of 480 active; AID 2573; also: potency is read from the fitted curve at half-maximal effect; % is scaled to controls: 0 for no effect and ±100 for the full control effect
BLM inh-2: BLM (human) helicase inhibition, confirmation. Potency, µM, for inactives: max response, negative = inhibition, hits mostly inhibitors. 40% of 220 active. BLM DNA unwinding, fluorescence quenching, biochemical. shares compounds with BLM inh-1;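 also: strand separation dequenches TAMRA so unwinding raises red fluorescence; potency is read from the fitted curve at half-maximal effect; series mostly up to about 69 µM; % is scaled to controls: 0 for no effect and ±100 for the full control effect; nearly all actives have a fitted effect of over 45% in size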
RECQ1 conf: confirmation of human RECQ1 helicase inhibitors | shares compounds with RECQ1 inh-1 | RECQ1 helicase DNA unwinding, fluorescence | Potency, µM (series often up to 229 µM), for inactives: at the highest dose activity change, negative = inhibition, most hits filed as inhibitors | 28% of 610 active | AID 2708; also: potency is read from the fitted curve at half-maximal effect; % is scaled to controls: 0 for no effect and ±100 for the full control effect; nearly all actives have a fitted effect of over 45% in size
RECQ1 ADP FP: counter-screen for RECQ1 inhibitors: ADP displacement. Potency, µM (titrated, usually from 228 µM), inactives show at the top dose activity change, negative = inhibition, hits mostly inhibitors. shares compounds with RECQ1 inh-1. 27% of 530 active. AID 2711. ADP fluorescence polarization displacement counterscreen; also: potency is read from the fitted curve at half-maximal effect; % is scaled to controls: 0 for no effect and ±100 for the full control effect; nearly all actives have a fitted effect of over 45% in size
RECQ1 inh-2: blocks human RECQ1 DNA unwinding; Potency, µM (highest dose often 119 µM), for the others: at the top dose activity, negative = inhibition, most hits filed as inhibitors; shares compounds with RECQ1 inh-1; recombinant RECQ1 DNA unwinding, red fluorescence; 15% of 1,100 active; AID 504841; also: potency is read from the fitted curve at half-maximal effect; % is scaled to controls: 0 for no effect and ±100 for the full control effect; nearly all actives have a fitted effect of over 50% in size
GCN5L2 inh-2: confirmation of human GCN5L2 histone acetyltransferase inhibitors. shares compounds with GCN5L2 inh-1. GCN5L2 HAT, ThioGlo1 CoA fluorescence, 20 min. Potency, µM, usual class: inhibitors. 70% of 140 active. AID 588347
The depositor's hits bear a star; i = inactive; u = inconclusive; x = not tested or not shown; ! = not active in a repeat; [ ] = dose if it differs, or a comment. Hits are enriched below; roughly 0.87% of the tested compounds scored in any of these assays. Calls follow the shape of the dose curve; as a rule, active = well fitted curve in the direction sought with a large enough effect; inconclusive = small, poorly fitted or top-dose-only effect, or another doubt; inactive = no such curve, though single readings can be large; an effect the other way counts as inactive or inconclusive.

SMILES | GCN5L2 inh-1 | APE1 inh-1 | RECQ1 inh-1 | TDP1 inh | BLM inh-1 | APE1 dye cs | EndoIV counter | APE1 inh-2 | APE1 FP inh | RECQ1 inh-2 | others
O=C(Nc1ccc(Cl)cc1)OCCN1CCN(Cc2ccccc2)CCC1=O | 9% | 11% | i | 3% | 0%[75.6 µM] | x | x | x | x | x
O=C(CCCN1C(=O)/C(=C/c2ccco2)SC1=S)Nc1cccc(C(=O)O)c1 | -11% | 7.9µM* | 8.9µM* | x | u | 1% | 106% | u | -9% | x | RECQ1 conf=71µM*;RECQ1 ADP FP=0%[91.9 µM]
O=Cc1ccc(-c2cccc([N+](=O)[O-])c2)o1 | -9% | 19% | -9% | 6% | -2% | x | x | x | x | x
CC1=[N+](C)c2ccc3ccccc3c2C1(C)C | 1% | 14µM* | 3.5µM* | 13% | -9% | 1% | u | u | 58% | 22µM* | RECQ1 conf=7.9µM*;RECQ1 ADP FP=2.8µM*
O=c1/c(=C/c2ccco2)sc2nc3cc(Br)cnc3n12 | x | 14% | x | x | x | x | x | x | x | x
COc1ccc(Br)cc1CNc1ccc(O)cc1 | 1% | -9% | 28µM* | 12% | 20µM* | x | x | x | x | -12% | BLM inh-2=-3%
C=C(C)C(=O)Nc1cccc(C2=NOC3(C2)C[C@@H](C(N)=O)N(C(=O)c2ccc(OC)cc2)C3)c1 (some centres not stated) | 4% | u | 7.9µM* | 11µM* | -7% | x | x | u | x | x | RECQ1 conf=25µM*;RECQ1 ADP FP=35µM*
COc1ccccc1/C=c1\sc2nc(-c3ccco3)nn2c1=O | u | u | u | x | -29% | -7% | -1% | 5µM* | u | u
COc1ccc(-c2coc3cc(O)ccc3c2=O)c(OC)c1O | -12% | 3% | 2% | 14%[56.1 µM] | -1% | x | x | x | x | x
O=C(O)CCCCCn1c(SCC(=O)Nc2ccc(F)cc2)nc2ccsc2c1=O | -3% | -3% | i | 2% | -1% | x | x | x | x | x | RECQ1 conf=5%;RECQ1 ADP FP=-4%

High-throughput results: PubChem, National Center for Advancing Translational Sciences (NCATS)
